Assay results reported in PubChem BioAssay (NCI).
Compounds without any hit were thinned out: in the full panel of roughly 83,000, 20% have a hit.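 Activity criterion: percent growth below 10, measured after cells in 96-well plates were exposed to a single compound concentration for 48 hours.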 Activity calls are given as the source filed them.

Assays:
Assay in all cases: NCI-60 one-dose screen, 48 h (100 = growth as untreated, 0 = no growth, -100 = all killed)
Details in all cases: 10 µM unless noted
DU-145 prostate = system: DU-145 prostate
K-562 leukemia = system: K-562 leukemia
MALME-3M melanoma = system: MALME-3M melanoma
MDA-MB-231 breast = system: MDA-MB-231 breast
RXF 393 renal = system: RXF 393 renal
SF-268 CNS = system: SF-268 CNS
SF-295 CNS = system: SF-295 CNS
SF-539 CNS = system: SF-539 CNS
UACC-257 melanoma = system: UACC-257 melanoma
M14 melanoma = system: M14 melanoma

Measured: growth

O=[N+]([O-])c1cccc(-c2nc3sccn3c2-c2ccnc(NCCCNS(=O)(=O)c3ccc(Cl)cc3)n2)c1
inactive: DU-145 prostate 64.2% | K-562 leukemia 26.6% | MALME-3M melanoma 62.8% | MDA-MB-231 breast 70.8% | RXF 393 renal 77.9% | SF-268 CNS 69.7% | SF-295 CNS 37.2% | SF-539 CNS 84.9% | UACC-257 melanoma 47.7% | M14 melanoma 47%

Cc1nc2ncccc2nc1Nc1ccc(S(=O)(=O)Nc2ccccn2)cc1
inactive: DU-145 prostate 105% | K-562 leukemia 106% | MALME-3M melanoma 107% | MDA-MB-231 breast 89.1% | RXF 393 renal 109% | SF-268 CNS 98.4% | SF-295 CNS 104% | SF-539 CNS 97.5% | UACC-257 melanoma 107% | M14 melanoma 97.5%

Cc1ccc(/C=C2\CN(C(=O)CCN3CCC(=NO)CC3)C/C(=C\c3ccc(C)cc3)C2=O)cc1
inactive: DU-145 prostate 21.6% | SF-268 CNS 12.9% | UACC-257 melanoma 44.9%
active: K-562 leukemia 4.38% | MALME-3M melanoma -27.6% | MDA-MB-231 breast -13.8% | RXF 393 renal -77.7% | SF-295 CNS -1.83% | SF-539 CNS -18% | M14 melanoma 5.63%

Nc1nc(-c2ccccc2)c(CCCOc2ccc(NC(=O)CBr)cc2)c(=O)[nH]1
inactive: DU-145 prostate 104% | K-562 leukemia 94.3% | MALME-3M melanoma 123% | MDA-MB-231 breast 87.4% | RXF 393 renal 106% | SF-268 CNS 91.8% | SF-295 CNS 117% | SF-539 CNS 93.1% | UACC-257 melanoma 86.9% | M14 melanoma 104%

COc1ccc(/C=C2\Oc3cc(OCCCN4CCCC4)ccc3C2=O)cc1
active: K-562 leukemia -25%
inactive: DU-145 prostate 95.4% | MALME-3M melanoma 108% | MDA-MB-231 breast 93.8% | RXF 393 renal 78.9% | SF-268 CNS 88.9% | SF-295 CNS 98.7% | SF-539 CNS 79.7% | UACC-257 melanoma 101% | M14 melanoma 84.4%

COc1ccc(-c2cnoc2-c2ccc(OC)cc2O)cc1
inactive: DU-145 prostate 30.9% | K-562 leukemia 25% | MALME-3M melanoma 41.1% | MDA-MB-231 breast 45.8% | RXF 393 renal 23.9% | SF-268 CNS 39.9% | SF-295 CNS 26.9% | SF-539 CNS 19.7% | UACC-257 melanoma 56.7% | M14 melanoma 14.9%

COc1cc2c(=O)n(C3CCCCCC3)c3c4cc[nH]c4ncc3c2cc1OC
inactive: DU-145 prostate 78% | K-562 leukemia 16% | MALME-3M melanoma 113% | MDA-MB-231 breast 75.5% | RXF 393 renal 37.7% | SF-268 CNS 65.6% | SF-295 CNS 69.7% | SF-539 CNS 17.1% | UACC-257 melanoma 109% | M14 melanoma 92.6%

COc1ccc(NC(=O)c2c(Nc3ccc(OC)cc3OC)n[nH]c2N)c(OC)c1
inactive: DU-145 prostate 108% | K-562 leukemia 95.6% | MALME-3M melanoma 107% | MDA-MB-231 breast 72.7% | RXF 393 renal 81.1% | SF-268 CNS 102% | SF-295 CNS 92.1% | SF-539 CNS 116% | UACC-257 melanoma 114% | M14 melanoma 89.6%

CC(C)(C)n1cc(-c2ccnc(NCCCNS(=O)(=O)c3ccc(F)cc3)c2)c(-c2cccc(O)c2)n1
inactive: DU-145 prostate 63.4% | MALME-3M melanoma 38.1% | MDA-MB-231 breast 33.2% | RXF 393 renal 38.7% | SF-268 CNS 51.4% | SF-295 CNS 26.8% | SF-539 CNS 28.4% | UACC-257 melanoma 50.1% | M14 melanoma 29%
active: K-562 leukemia 9.04%

COc1ccc(S(=O)(=O)n2ccc(-c3ccc4c(c3)CCC(C)(C)O4)n2)cc1OC
inactive: DU-145 prostate 82.6% | K-562 leukemia 53% | MALME-3M melanoma 114% | MDA-MB-231 breast 82.5% | RXF 393 renal 75.1% | SF-268 CNS 85.3% | SF-295 CNS 63% | SF-539 CNS 97.1% | UACC-257 melanoma 57.1% | M14 melanoma 81.9%

Cc1ccc(S(=O)(=O)n2cc(C(=O)C(=O)N3CCOCC3)c3ccccc32)cc1
inactive: DU-145 prostate 109% | K-562 leukemia 86.9% | MALME-3M melanoma 91% | MDA-MB-231 breast 80.2% | RXF 393 renal 110% | SF-268 CNS 97% | SF-295 CNS 94.1% | SF-539 CNS 91.2% | UACC-257 melanoma 98.4% | M14 melanoma 91.4%

O=S(=O)(NCCCNc1nccc(-n2ccc3cccnc32)n1)c1ccc(Br)cc1
inactive: DU-145 prostate 104% | K-562 leukemia 101% | MALME-3M melanoma 118% | MDA-MB-231 breast 104% | RXF 393 renal 107% | SF-268 CNS 94.9% | SF-295 CNS 104% | SF-539 CNS 103% | UACC-257 melanoma 118% | M14 melanoma 110%

C/C=C/C1=CN2C(=O)c3cc(OC4OC(C)C(NC)C(C)(O)C4O)c(C)cc3N=C[C@@H]2C1 (stereo not given in full)
inactive: MDA-MB-231 breast 15.7%
active: DU-145 prostate -18.6% | K-562 leukemia 5.83% | MALME-3M melanoma -43% | RXF 393 renal -44.9% | SF-268 CNS -28.8% | SF-295 CNS -23.1% | SF-539 CNS -44.9% | UACC-257 melanoma -1.62% | M14 melanoma -60.5%

CCOC(=O)c1cc(C(=O)c2cc(OC)c(OC)c(OC)c2)n2c1ccc1ccccc12
inactive: DU-145 prostate 22.1% | K-562 leukemia 12.3% | MALME-3M melanoma 19.9% | MDA-MB-231 breast 49.8% | SF-268 CNS 49.6% | SF-295 CNS 22.4% | UACC-257 melanoma 63.6% | M14 melanoma 10.7%
active: RXF 393 renal -9.46% | SF-539 CNS -13.4%

N[C@@H]1CCN(C(=O)c2cc3cc(Cl)c(F)c(F)c3[nH]2)C1
inactive: DU-145 prostate 102% | K-562 leukemia 83.4% | MALME-3M melanoma 97.8% | MDA-MB-231 breast 79.6% | RXF 393 renal 87.1% | SF-268 CNS 79.8% | SF-295 CNS 94.9% | SF-539 CNS 86.8% | UACC-257 melanoma 99.7% | M14 melanoma 89.8%

COC(=O)c1cc2cc(-c3ccc(OC)cc3)cnc2[nH]1
inactive: DU-145 prostate 18.1% | MALME-3M melanoma 56.3% | MDA-MB-231 breast 57.1% | SF-268 CNS 45.5% | UACC-257 melanoma 51.3% | M14 melanoma 14.3%
active: K-562 leukemia 8.43% | RXF 393 renal -36.4% | SF-295 CNS 0.983% | SF-539 CNS -27.2%

Oc1ccc(Cl)cc1-c1cc(-c2ccc(F)cc2)n[nH]1
inactive: DU-145 prostate 75.9% | K-562 leukemia 63.2% | MALME-3M melanoma 77.8% | MDA-MB-231 breast 27.3% | RXF 393 renal 73.4% | SF-268 CNS 63.6% | SF-295 CNS 49.2% | SF-539 CNS 90.1% | UACC-257 melanoma 96.6% | M14 melanoma 76.6%

CCN(CC)CCOC(=O)C(c1ccccc1)(c1ccccc1)C(C)C
inactive: DU-145 prostate 99% | K-562 leukemia 85.7% | MALME-3M melanoma 95.1% | MDA-MB-231 breast 74.3% | RXF 393 renal 95.6% | SF-268 CNS 86.1% | SF-295 CNS 91.1% | SF-539 CNS 107% | UACC-257 melanoma 63.2% | M14 melanoma 106%

C/C(=C\c1ccc(OCC(=O)O)c(Cl)c1Cl)[N+](=O)[O-]
inactive: DU-145 prostate 108% | K-562 leukemia 88% | MALME-3M melanoma 135% | MDA-MB-231 breast 113% | RXF 393 renal 136% | SF-268 CNS 95.2% | SF-295 CNS 116% | SF-539 CNS 103% | UACC-257 melanoma 90.4% | M14 melanoma 102%

CN(C)c1oc(C2OC2c2ccccc2)nc1C#N (stereo not given)
inactive: DU-145 prostate 107% | K-562 leukemia 106% | MALME-3M melanoma 95.9% | MDA-MB-231 breast 87.3% | RXF 393 renal 86.7% | SF-268 CNS 95.7% | SF-295 CNS 98.8% | SF-539 CNS 104% | UACC-257 melanoma 83% | M14 melanoma 104%

Clc1cc(Cl)cc(-c2ccc(-c3ccc(/C=N/NC4=NCCN4)cc3)s2)c1
active: K-562 leukemia -1.14%
inactive: DU-145 prostate 23.4% | MALME-3M melanoma 98.3% | MDA-MB-231 breast 61.5% | RXF 393 renal 60.6% | SF-268 CNS 76.2% | SF-295 CNS 93.7% | SF-539 CNS 84% | UACC-257 melanoma 103% | M14 melanoma 94.4%

COc1ccc2c(c1)[nH]c(=O)c1c3cc(C)c(C)cc3cn21
active: DU-145 prostate -68% | MDA-MB-231 breast -35.7% | RXF 393 renal -48.6% | SF-268 CNS -3.98% | SF-295 CNS -51.7% | SF-539 CNS 8.86% | M14 melanoma -33.5%
inactive: K-562 leukemia 35.9% | MALME-3M melanoma 15.6% | UACC-257 melanoma 66.8%

C=C1c2nc3ccccc3n2C=C(c2ccc(Cl)cc2)N1Cc1ccccc1
inactive: DU-145 prostate 103% | K-562 leukemia 59.1% | MALME-3M melanoma 94.5% | MDA-MB-231 breast 85.4% | RXF 393 renal 65.7% | SF-268 CNS 90.3% | SF-295 CNS 89.8% | SF-539 CNS 96.4% | UACC-257 melanoma 75.4% | M14 melanoma 85.2%

CCCCCCCCCCCCCCCCCCNC(=O)[C@H]1CSC(c2ccc(OC)cc2O)N1 (stereo not given in full)
inactive: DU-145 prostate 22.5% | K-562 leukemia 25.7% | MALME-3M melanoma 96.6% | MDA-MB-231 breast 38.1% | RXF 393 renal 32.5% | SF-268 CNS 50.6% | SF-295 CNS 93% | SF-539 CNS 66% | UACC-257 melanoma 88.3% | M14 melanoma 65.3%

COc1ccc(/C=C\c2cc(OC)c(OC)c(OC)c2)cc1OC(=O)c1cccc(Cn2cc(CCOC(=O)c3cccc(Cn4nnc5c4C(=O)c4ccccc4C5=O)c3)nn2)c1
active: DU-145 prostate 7.26% | K-562 leukemia 8.24% | SF-539 CNS -22.5% | M14 melanoma -0.552%
inactive: MALME-3M melanoma 41.5% | MDA-MB-231 breast 21.6% | RXF 393 renal 15.9% | SF-268 CNS 27.7% | SF-295 CNS 11% | UACC-257 melanoma 67.3%

COc1ccc(-c2nc(/C=N/Nc3cc(C)nc4ccc(Cl)cc34)c(C)o2)cc1
active: DU-145 prostate -94.1% | K-562 leukemia -35% | MALME-3M melanoma -90.9% | MDA-MB-231 breast -95.9% | RXF 393 renal -96.8% | SF-268 CNS -71.8% | SF-295 CNS -73.5% | SF-539 CNS -90% | M14 melanoma -75.6%
inactive: UACC-257 melanoma 104%

O=S(=O)(CC(O)(c1ccccc1)c1ccccc1)CC(O)(c1ccccc1)c1ccccc1
active: SF-539 CNS 2.42%
inactive: DU-145 prostate 74.6% | K-562 leukemia 75.8% | MALME-3M melanoma 61.8% | MDA-MB-231 breast 71.2% | RXF 393 renal 93.4% | SF-268 CNS 85.3% | SF-295 CNS 74.8% | UACC-257 melanoma 102% | M14 melanoma 95.2%
